CHX counter: counter-screen for Shiga toxin inhibitors: cycloheximide protein synthesis inhibition; cell reporter, cycloheximide protein synthesis inhibition counterscreen; max response, %; actives 12% (n = 300,000); in the data active means max response mostly above about 13%, no sharp cut-off; inactive means mostly below about 14%; further: read at 38.3 µM for the half of the compounds with a filed dose; 0% is about no effect
Pf growth 96h: inhibits malaria parasite growth, 96 h | P. falciparum luciferase reporter growth, 96 h | actives 6.9% (n = 320,000) | Potency, µM (doses to about 28.7 µM), inactives show top-dose activity change, negative = inhibition, hits mostly inhibitors; further: potency means the concentration at half of the fitted maximal effect; on the % scale 0 is the no-effect control and ±100 the full control effect
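P. falciparum expressing integrated firefly luciferase, in erythrocytes at 2% hematocrit, 0.05% parasitemia, incubated with compounds 96 h at 37 C, 5% CO2. Growth inhibition read as loss of luminescence; two-generation exposure targets delayed-death apicoplast inhibitors.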
Shiga inhibitor: Shiga toxin inhibition. Vero cells, Shiga toxin protein synthesis inhibition reporter. inhibition, % at 38.7 µM. actives 9.2% (n = 290,000). AID 2315; in the data active means inhibition mostly above about 28%, no sharp cut-off; inactive means mostly below about 43%; further: 0% is about no effect
NS1 inh: inhibitors of influenza NS1 protein function. Potency, µM (highest dose often 46.1 µM), inactives show at the top dose activity, positive = more growth. actives 0.4% (n = 270,000). AID 2326; calls by dose curve; further: potency means the concentration at half of the fitted maximal effect; actives are rising curves; nearly all actives have a fitted effect of over 50% in size
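A cell-based growth assay was used: compounds that relieve NS1-induced slow growth of budding yeast raise OD600. Assay medium was yeast nitrogen base with ammonium sulphate and -URA supplement, pH 6.0, with 2% galactose.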
Pf growth 48h: inhibits P. falciparum growth in the first generation, 48 h. Potency, µM (doses to about 28.7 µM), for the others: at the top dose activity change, negative = inhibition, actives largely listed as inhibitors. actives 5.9% (n = 310,000). P. falciparum luciferase growth in erythrocytes, 48 h; further: potency means the concentration at half of the fitted maximal effect; on the % scale 0 is the no-effect control and ±100 the full control effect
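Read-out is firefly luciferase luminescence from an integrated reporter in P. falciparum, so falling signal marks reduced parasite growth. Infected erythrocytes were at 2% hematocrit and 0.1% parasitemia (final) in Albumax-supplemented RPMI 1640.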
* hit, by the source's call; u = inconclusive; x = no result shown; [ ] = another dose, or the depositor's remark. The list is not random: actives were taken first. Their share in the collection is about 21%. Unless noted, the call rests on the fitted dose curve; in most records, active means well fitted inhibition curve with a large enough effect; inconclusive means small, poorly fitted or top-dose-only effect, or another doubt; inactive means no such curve, though single readings can be large or run the other way.

SMILES	CHX counter	Pf growth 96h	Shiga inhibitor	NS1 inh	Pf growth 48h
COCC1CCN(C(=O)C2CCC(=O)N(C3CCCC3)C2)CC1 (stereo not given)	14.8*	-5.0%	49.3	9.8%	11.3%
CCOC(=O)c1c(NC(=O)Cc2ccccc2)sc2c1CCN(C)C2	-3.6	-0.1%	3.8	-4.6%	-21.4%
Fc1ccc2nc(C3CCN(Cc4nc(CC5CC5)no4)CC3)[nH]c2c1	15.2*	21.9%	8.4	-0.6%	u
O=C(NC12CC3CC(CC(C3)C1)C2)N1CCC(O)(c2ccc3c(c2)OCO3)CC1	9.7	-0.7%[5.75 µM]	11.8	-4.1%	u
COC(=O)C1=C(c2ccccc2OCc2ccccc2)C[C@@H]2CC[C@H]1N2C(=O)NCc1ccc(N(C)C)cc1	x	u	x	x	6.57µM*
Cc1cc(Cl)n2ncc(-c3ccccc3)c2n1	57.4*	283.6%	62.5*	-4.5%	220.1%
N/C(=N\OC(=O)CCCOc1ccccc1)c1cccc([N+](=O)[O-])c1	-2.5	u	13.4	x	10.3%
Cc1cc(C)c(NC(=O)CN(C)CC(=O)N(C)CC(=O)Nc2c(Cl)cccc2Cl)c(C)c1	x	u	x	x	-17.8%
CCOc1ccc(NC(=O)CSc2ccccc2N)cc1	38.6*	-1.9%	118.4*	1.5%	-5.2%
CCN(CC)C(=O)C(=O)Nc1ccc(OC)c(Cl)c1	10.9	0.0%	49.1	4.4%	16.9%
CCCCN(C(=O)CCSc1ccc(F)cc1)c1c(N)n(Cc2ccccc2)c(=O)[nH]c1=O	x	11.7µM*	x	x	11.7µM*
CC(=O)N(CC(=O)O)c1ccccc1C(=O)O	2.6	99.3%	-11.2	-5.5%	2.5%
COc1ccc(C2=NN(CCC(=O)NCc3cccs3)C(=O)CC2)cc1	-1.2	u	-5.7	x	4.0%
O=[N+]([O-])c1ccc(-c2cn3nc(-c4ccccc4)c(-c4ccccc4)nc3n2)cc1	-3.4	20.9%	-10.5	3.1%	2.4%
COc1ccc(NCc2nnc(SCC(=O)Nc3ccc(OC)cc3)n2C)cc1	9.5	1.9%	10.8	5.2%	-10.6%
COc1cc2ncnc(Nc3ccc(F)c(Cl)c3)c2cc1OCCCN1CCOCC1	x	x	x	x	0.536µM*
O=C(NC(=S)Nc1ccc([N+](=O)[O-])cc1O)C1CCCCC1	15.6	4.2%	10.1	u	u
COC(=O)N1C/C=C\C(c2ccc(OC)cc2)N(Cc2ccc(F)cc2)C(=O)C1 (stereo not given)	0.4	u	-10.7	3.6%	u
N[C@@H](CCCCNC(=O)CCCC[C@@H]1SC[C@H]2NC(=O)N[C@H]12)C(=O)O	11.1	x	18.4	x	x
Cc1ccc(-c2nc3ccccc3o2)cc1NC(=S)NC(=O)c1cc2ccccc2o1	45.0*	29.0%	84.7*	u	142.1%
CN=Cc1sc2ccccc2c1O	18.7*	u	32.7	-31.1%	6.0%
CCCCN1CCC(n2c(=O)[nH]c3ccccc32)CC1	x	x	x	-15.9%	x
CCN(C(=O)COC(=O)c1n[nH]c2ccccc12)c1ccccc1	x	-23.3%	x	x	u
CCC1(c2ccccc2)NC(=O)N(CC(=O)Nc2cc(Cl)ccc2N2CCN(C)CC2)C1=O (stereo not given)	x	u	x	x	11.7µM*
CC1(C)CC(=O)C2=C(C1)NC(=O)CC2c1ccccc1F (stereo not given)	0.4	60.3%	-4.4	-1.7%	-13.4%
SMILES	CHX counter	Pf growth 96h	Shiga inhibitor	NS1 inh	Pf growth 48h
COc1ccc(N=C2SC(C(=O)N3CCN(c4ccc([N+](=O)[O-])cc4)CC3)CC(=O)N2C)cc1 (stereo not given)	-0.8	-17.6%	20.2	-2.6%	14.7µM*
COc1ccc2[nH]c3c(c2c1)CCN1C(=O)N([C@@H](C)C(=O)NCc2ccccc2OC)C(=O)[C@]31C	-0.6	7.38µM*	-5.3	3.3%	4.15µM*
CC1(C)SC2C(N3C(=O)C(c4ccccc4)NC3(C)C)C(=O)N2C1C(=O)O (stereo not given)	x	7.2%	x	x	-1.5%
CCOC(=O)Cc1cnc(NC(=O)CSc2nc(C)cc(C)n2)s1	2.3	10.4µM*	-7.9	x	1.0%
CCOc1nc(C)ccc1-c1noc(-c2ccccn2)n1	25.8*	-7.1%	34.4	-30.3%	7.8%
C/C(=N\NC(=O)c1nnn(-c2nonc2N)c1-c1ccc2c(c1)OCO2)c1ccc(F)cc1	-3.1	4.65µM*	-5.1	12.1%	u
COc1ccc2cc3cc(C(=O)N4CCN(c5ccccc5)CC4)oc3nc2c1	-6.2	x	-9.8	-5.2%	x
CCN(CC(=O)Nc1ccc(C(C)=O)cc1)CC(=O)Nc1ccccc1C(F)(F)F	-5.5	-23.8%	-3.2	x	9.0%
Cc1cc(S(=O)(=O)N2CCCCC2)ccc1OCC(=O)N1CCOCC1	-1.2	78.8%	-3.4	2.9%	-0.5%
CC(C)c1ccc(NCCC(=O)c2ccc(Br)cc2)cc1	-4.3	9.28µM*	-8.3	-5.6%	0.6%
O=C(Cc1ccc(-c2ccccc2)cc1)NNC(=S)NCc1ccco1	31.9	u	56.0*	x	0.8%
NC(=O)c1cc2n(n1)C(C(F)(F)F)CC(c1ccco1)N2 (stereo not given)	-2.3	u	-3.8	-4.2%	9.7%
COC(=O)c1ccc(C(=O)OC)c(NC(=S)N2CCC(C)CC2)c1	-3.2	7.38µM*	-16.9	-1.4%	-25.0%
CCOC(=O)/C(=C\C=C1/Sc2cc(OCC)c(OCC)cc2N1CC)C(C)=O	-2.1	u	13.7	21.0%	u
Cc1ccccc1SC1CCN(C(=O)C2CCC(=O)N(C3CC3)C2)CC1 (stereo not given)	2.9	0.0%	7.4	-8.8%	-18.1%
CNc1nc(SCC(=O)Nc2ccccc2)nc(N2CCOCC2)n1	7.8	102.3%	-3.9	5.0%	15.5%
Cc1ccc(C)c(N(C(=O)Cn2nnc3ccccc32)C(C(=O)NCc2ccco2)c2ccncc2)c1 (stereo not given)	-5.5	u	-27.3	0.4%	u
COc1ccc(/C=N/N=C2\SC(CC(=O)O)C(=O)N2c2ccccc2)c(OC)c1 (stereo not given)	-0.5	13.5%	-7.1	-7.9%	13.3%
CCc1nnc(NC(=O)CCC(=O)Nc2ccccc2)s1	-1.7	21.9%	2.0	-6.0%	4.4%
COc1ccc(C(=O)NC(=S)N2CCCCC2)cc1	19.4*	-3.3%	40.4*	u	x
Cc1cccn2cc(-c3ccc(F)cc3)nc12	39.3*	353.7%	71.1*	-45.7%	183.2%
O=C(CSc1nnc(-c2cccnc2)o1)Nc1nccs1	x	54.0%	x	x	44.9%
NC(=O)C1CCC(NC(=O)OCc2ccccc2)CC1 (stereo not given)	-0.5	6.57µM*	17.5	-2.1%	34.1%
COc1ccc(CN=C2NC(=O)CC(C(=O)Nc3ccc(F)cc3)S2)cc1 (stereo not given)	-2.4	u	11.7	-6.3%	-7.9%
CC(Sc1nncn1-c1ccccc1)C(=O)Nc1cccc([N+](=O)[O-])c1 (stereo not given)	-4.3	66.2%	-15.2	23.0%	39.2%
O=S(=O)(NCc1ccccc1Br)c1cccs1	11.1*	u	-5.5	-10.8%	26.6%
Cn1c(SCC(=O)C(C)(C)C)nnc1-c1cccnc1	-2.1	u	2.7	-0.7%	15.5%
